# Records with an inconclusive call do not appear. Values without a mark were called inactive. Activity calls are given as the source filed them. The call rests on the fitted dose curve; in most records, active means well fitted inhibition curve with a large enough effect; inconclusive means small, poorly fitted or top-dose-only effect; inactive means flat fitted curve, though single readings scatter.
# Tested on: JCK
# Test: qHTS profiling for inhibitors of Plasmodium falciparum proliferation (AID 504749); further: nearly all actives have a fitted effect of over 60% in size;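 on activity, negative = inhibition: 0% = DMSO vehicle and full inhibition = artemisinin control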
# Settings: P. falciparum in erythrocytes, SYBR Green DNA, 72 h; series mostly up to 28.7 µM; activity, negative = inhibition: at the top concentration
# Method in brief: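 P. falciparum-infected erythrocytes (0.3% parasitemia, 2.5% hematocrit) incubated with compound 72 h at 37 C, 5% CO2. Parasite DNA detected by SYBR Green after lysis, overnight at room temperature; normalised to 0.29 uM artemisinin and DMSO.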
# Potency means the concentration at half of the fitted maximal effect.
SMILES,"activity, negative = inhibition",Potency
O=[N+]([O-])c1ccccc1,0.0168%,
O=C1CC[C@@]2(O)C3Cc4ccc(O)c5c4C2(CCN3CC2CC2)[C@H]1O5 (stereo partly specified),4.48%,
O=C/C=C/c1ccccc1,4.63%,
CCNC(C)Cc1cccc(C(F)(F)F)c1 (stereo unspecified),0.446%,
CC1CCC(C(C)C)C(OC(=O)c2ccccc2N)C1 (stereo unspecified),-7.31%,
CCOP(=O)(OCC)O/C(=C/Cl)c1ccc(Cl)cc1Cl,-3.5%,
c1csc(C2(N3CCCCC3)CCCCC2)c1,-0.941%,
CCN(CC)C(=O)/C(Cl)=C(\C)OP(=O)(OC)OC,16.8%,
c1ccc(C2(N3CCCC3)CCCCC2)cc1,-25.1%,
CCC1(CC)C(=O)NC(=O)N(C)C1=O,3.62%,
c1cc2c(c(NC3=NCCN3)c1)CCCC2,-5.69%,
CCC1C(C)=NN=C(c2ccc(OC)c(OC)c2)c2cc(OC)c(OC)cc21 (stereo unspecified),-5.72%,
CCC(=O)O[C@@](Cc1ccccc1)(c1ccccc1)[C@@H](C)CN(C)C,-18.7% [at 12.8 µM],
C=CCC1(C(C)CCC)C(=O)N=C(S)NC1=O (stereo unspecified),6.27%,
Oc1cccc[c]1[Hg][Cl],,12.6 µM (active)
C[C@H]1CCC[C@H](O)CCCCCc2cc(O)cc(O)c2C(=O)O1,-5.76%,
ClC1C(Cl)C(Cl)C(Cl)C(Cl)C1Cl (stereo unspecified),5.33%,
CCC1(c2ccccc2)C(=O)NC(=O)N(C)C1=O (stereo unspecified),6.3%,
CCCCCCCCCC(=O)O[C@H]1CC[C@H]2[C@@H]3CCC4=CC(=O)CC[C@]4(C)[C@H]3CC[C@]12C,6.67%,
CCC1(c2ccccc2)C(=O)NC(=O)N(C(=O)c2ccccc2)C1=O (stereo unspecified),0.905%,
COc1ccc2c(c1OC)C(=O)OC2C1c2cc3c(cc2CCN1C)OCO3 (stereo unspecified),-21.9%,

# — PubChem BioAssay (NCATS)
